Where “and” joins values, the source holds several entries; their conditions need not be identical. Identical values can stand only once. Records with an inconclusive call do not appear. Calls of active or inactive are those of the source. How the source made its calls: active means hit-call score of the fitted dose curve at least 0.9, where 1 is the maximum; inconclusive means response in the unintended direction; inactive means score below 0.9.
How the values were obtained:
[1] = ATG_XTT_Cytotoxicity: Cytotoxicity Assessment in the Attagene TRANS-FACTORIAL HepG2 Assay (AID 2283584);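 on AC50: cells exposed to compound for 24 h before reading; active means loss of viability signal versus DMSO baseline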
In short: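 Cells: human HepG2, transiently transfected with MRTU reporter constructs. Exposure 24 h. Readout: XTT, cell number. Baseline/neg ctrl DMSO; loss-of-signal scored.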

[2] = TOX21_p53_BLA_p2_viability: Viability Assessment in the Tox21 HCT-116 p53 Agonism Beta-lactamase Assay, Phase 2 (AID 2283591);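 further: compound exposure lasted 16 h at 37 °C; actives lower the ATP signal meaning cytotoxicity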
In short: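 Cytotoxicity readout: CellTiter-Glo ATP luminescence, 30 min at room temperature, after the beta-lactamase read. Cells were HCT116 exposed 16 h at 37C to compounds pin-transferred at 217-fold dilution from DMSO stocks.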

For `c1csc(-c2ccc(-c3cccs3)s2)c1`, the outcome [1] was “inactive” and the outcome [2] was “inactive”.

For `Cc1cc(C(C)(C)c2ccc(O)c(C)c2)ccc1O`, the outcome [1] was “inactive” and the outcome [2] was “inactive”.

For `OCCCCO`, the outcome [2] was “inactive”.

With `O=C(Cc1ccccc1)OCCc1ccccc1` the outcome [2] was “inactive”.

In the case of `CCOP(=S)(OCC)Oc1ccc(Cl)cc1Cl`, the outcome [1] is reported as “inactive” and the outcome [2] is reported as “inactive”.

For `O=c1[nH]c2ccccc2n1C1CCN(CCCC(c2ccc(F)cc2)c2ccc(F)cc2)CC1`, the AC50 [1] was 18.1 µM (active) and the AC50 [2] was 13.8 µM (active) and 30.1 µM (active).

In the case of `O=[N+]([O-])c1ccccc1O`, the outcome [1] is reported as “inactive” and the outcome [2] is reported as “inactive”.

With `CC(C)CC(C)(c1ccc(O)cc1)c1ccc(O)cc1` the AC50 [1] was 25.9 µM (active) and the AC50 [2] was 23.7 µM (active) and 75.4 µM (active).

In the case of `CC(C)C(C)(N)C#N` (configuration not stated), the outcome [2] is reported as “inactive”.

With `CCCCC(CC)C(=O)Cl` (configuration not stated) the outcome [2] was “inactive”.

For `c1ccc2c(c1)Oc1ccccc1O2`, the outcome [2] was “inactive”.

With `O=NN1CCCCCC1` the outcome [2] was “inactive”.

With `CCCCCCCCCCCCN(C)C` the outcome [1] was “inactive” and the outcome [2] was “inactive”.

For `O=C(NC(=O)c1c(F)cccc1F)Nc1cc(Cl)c(Oc2ncc(C(F)(F)F)cc2Cl)c(Cl)c1`, the outcome [1] was “inactive” and the outcome [2] was “inactive”.

With `CCC[CH2][Sn]([Cl])([Cl])[CH2]CCC` the AC50 [2] was 552 nM (active) and 2.76 µM (active).

With `CC(C=O)Cc1ccc2c(c1)OCO2` (configuration not stated) the outcome [2] was “inactive”.

With `C=C(C)C(=O)OCC(CC)CCCC` (configuration not stated) the outcome [2] was “inactive”.

With `O=C(O)CC(O)(CC(=O)O)C(=O)O` the outcome [1] was “inactive” and the outcome [2] was “inactive”.
